Pf Dd2 inh = P. falciparum Dd2 growth inhibition. SYBR Green, 72 h; active compounds read low. activity change, % at 10 µM. hit rate 2.3% among 94,000. AID 1159554; in the data active means activity change below about -80%; inconclusive means no clear call, values can overlap the other calls
T cruzi growth-1 = T. cruzi proliferation inhibition; AID 624255; inhibition, % at 8.34 µM; T. cruzi beta-gal in NIH3T3, GalScreen luminescence, 90 h; hit rate 5.9% among 77,000;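 active means mean inhibition above about 93%, with at least 55% of replicates each passing it, limit read from the data, passing the limit was not always enough; inconclusive means only one of those two conditions holds; inactive means neither condition holds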
C diff HTS = inhibitors of Clostridium difficile growth; Clostridium difficile clinical isolate growth, OD600, 24 h; active compounds read low; growth activity, negative = inhibition, % at 16 µg/mL (by protocol); hit rate 0.25% among 86,000;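 active means mean growth activity at or below -80% and every replicate also at or below -80%; inconclusive means mean at or below -80% but some replicate above -80%; inactive means mean growth activity above -80%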;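 further: 0% = DMSO wells and -100% = levofloxacin 16 µg/mL wells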
T cruzi growth-2 = Trypanosoma cruzi proliferation inhibition; inhibition, % at 8.35 µM; hit rate 72% among 5,600; T. cruzi beta-gal in NIH3T3, GalScreen luminescence, 90 h; shares compounds with T cruzi growth-1;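 active means mean replicate inhibition above about 95% and at least 55% of replicates individually reaching it, limit read from the data; inconclusive means only one of the two criteria is met; inactive means neither criterion is met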
T cruzi growth-3 = Trypanosoma cruzi proliferation inhibition | shares compounds with T cruzi growth-1 | T. cruzi beta-gal in NIH3T3, GalScreen luminescence, 90 h | inhibition, % at 2.09 µM | hit rate 21% among 5,600;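 active means mean inhibition above about 95%, with at least 55% of replicates also reaching it, limit read from the data; inconclusive means meets just one of the two conditions; inactive means meets neither condition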;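 further: plate controls were neutral control median for no effect and positive control median for full effect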
NIH3T3 tox = kills mouse NIH/3T3 fibroblasts; shares compounds with T cruzi growth-1; NIH/3T3 viability, CellTiter-Glo ATP luminescence, 90 h; cytotoxicity (signal decrease), % at 8.35 µM; hit rate 14% among 5,600;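 active means mean signal decrease across replicates above about 35% based on untreated-well scatter, with enough replicates individually passing, limit read from the data; inconclusive means no rule stated though some were filed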;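 further: 0% = median of neutral control wells and 100% = median of positive control wells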
NIH3T3 tox 2 = NIH/3T3 (mouse) viability loss | shares compounds with T cruzi growth-1 | NIH/3T3 viability, CellTiter-Glo ATP luminescence, 90 h | inhibition, % at 24.9 µM | hit rate 56% among 5,600;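 active means mean loss of cell viability signal at or above a set limit, and enough replicates individually reaching it; inconclusive means meets only the mean limit or only the replicate share; inactive means meets neither condition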;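 further: 0% = median of neutral control wells and 100% = median of positive control wells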
The depositor's hits bear a star; u = inconclusive; x = not tested or not shown; + = active, no number. The list is not random: actives were taken first. Their share in the collection is about 6.8%.

SMILES	Pf Dd2 inh	T cruzi growth-1	C diff HTS	T cruzi growth-2	T cruzi growth-3	NIH3T3 tox	NIH3T3 tox 2
C[C@H]1CN([C@@H](C)CO)C(=O)c2cccc(NC(=O)CCCCCC(=O)Nc3ccccc3N)c2O[C@H]1CN(C)CC1CC1	-4.1	x	-3.8	x	x	x	x
COc1ccc(S(=O)(=O)N2CCCCN3[C@H](CO)[C@H](c4ccc(C#CC(C)C)cc4)[C@@H]3C2)cc1	9.2	81.4	6.0	x	x	x	x
C[C@H](CO)N1C[C@H](C)[C@H](CN(C)Cc2ccc(C(=O)O)cc2)OCCCC[C@H](C)Oc2ccc(NC(=O)Nc3ccc(F)cc3)cc2C1=O	33.3	25.1	8.6	x	x	x	x
C[C@H](CO)N1C[C@H](C)[C@H](CN(C)Cc2ccc(Oc3ccccc3)cc2)Oc2c(NC(=O)c3ccc(-c4nccs4)cc3)cccc2C1=O	-60.8	102.8*	x	109.6*	109.5*	23.9	25.3*
Cc1noc(C)c1NC(=O)Nc1ccc2c(c1)C(=O)N([C@H](C)CO)C[C@H](C)[C@@H](CN(C)Cc1ccc(Cl)c(Cl)c1)OCCCC[C@@H](C)O2	-32.4	-31.2	5.4	x	x	x	x
C[C@H]1CN([C@@H](C)CO)C(=O)c2cc(NS(=O)(=O)c3ccc(Cl)cc3)ccc2O[C@H]1CN(C)S(=O)(=O)c1ccc(Cl)cc1	-8.6	57.2	-6.4	x	x	x	x
O=C(CN1CCOCC1)N1CCCCN2[C@H](CO)[C@@H](c3ccc(C#Cc4ccccc4)cc3)[C@H]2C1	-51.9	65.1	0.3	x	x	x	x
CCN1[C@@H]2c3ccc(-c4ccccc4)c(=O)n3C[C@H]1[C@H](CO)[C@H]2C(=O)Nc1ccccc1	11.1	98.6*	-1.7	61.8	1.2	8.2	13.2
C/C=C/c1ccc([C@@H]2[C@H](CO)N(C(=O)C3CCC3)C23CN(C(=O)NC(C)C)C3)cc1	-4.2	x	-3.1	x	x	x	x
C[C@@H]1CN([C@@H](C)CO)S(=O)(=O)c2ccc(C3=CCCC3)cc2O[C@H]1CN(C)Cc1ccncc1	-64.9	114.2*	-3.8	96.8*	102.1*	50.0*	102.1*
CN(C)C(=O)[C@@H]1[C@@H](CO)[C@@H]2Cn3c(ccc(-c4ccccc4)c3=O)[C@H]1N2C(=O)C1CCC1	x	+	-3.0	54.9	-19.2	-13.8	6.8
C[C@H](CO)N1C[C@H](C)[C@H](CN(C)C(=O)Oc2ccccc2)OCc2cn(nn2)CCCC1=O	-53.0	-12.0	-3.3	x	x	x	x
CC(C)CC#Cc1ccc2c(c1)O[C@H](CN(C)C(=O)Cc1cccnc1)[C@H](C)CN([C@H](C)CO)S2(=O)=O	11.5	x	4.1	x	x	x	x
CCCC#Cc1ccc2c(c1)O[C@H](CN(C)Cc1ccncc1)[C@H](C)CN([C@H](C)CO)S2(=O)=O	-37.2	114.0*	6.3	102.7*	75.8	36.9*	u
C[C@@H]1CN([C@@H](C)CO)C(=O)c2cc(C#CCC3CCCC3)cnc2O[C@H]1CN(C)C(=O)CC1CC1	-33.2	100.1*	14.8	u	47.5	20.6	38.7*
C[C@@H]1CN([C@@H](C)CO)C(=O)c2cc(-c3cncnc3)cnc2O[C@@H]1CN(C)Cc1ccccc1	-26.7	x	-0.7	x	x	x	x
Cc1ccc(S(=O)(=O)Nc2ccc3c(c2)C(=O)N([C@H](C)CO)C[C@H](C)[C@H](CN(C)S(=O)(=O)c2ccc(Cl)cc2)OCCCC[C@@H](C)O3)cc1	-53.0	u	4.2	100.6*	84.9	26.0	21.2
C[C@@H]1CN([C@@H](C)CO)C(=O)Cc2cc(NC(=O)NC3CCCCC3)ccc2O[C@@H]1CN(C)Cc1ccc(C(=O)O)cc1	11.9	2.2	-0.6	x	x	x	x
C[C@H]1CCCCO[C@@H](CN(C)S(=O)(=O)c2ccccc2)[C@@H](C)CN([C@@H](C)CO)C(=O)c2cc(NC(=O)Nc3ccccc3)ccc2O1	-65.7	84.1	x	x	x	x	x
C[C@@H]1CCCCO[C@H](CN(C)CC2CCCCC2)[C@@H](C)CN([C@H](C)CO)C(=O)c2cc(NC(=O)NC3CCCCC3)ccc2O1	1.7	35.0	x	x	x	x	x
C[C@@H]1CN([C@H](C)CO)C(=O)c2cc(/C=C/c3ccccc3)cnc2O[C@H]1CN(C)C(=O)c1ccc(F)cc1	-70.1	x	-3.6	x	x	x	x
CC(C)CC#Cc1ccc2c(c1)O[C@H](CN(C)C(=O)C1CC1)[C@H](C)CN([C@H](C)CO)S2(=O)=O	-37.6	80.8	x	x	x	x	x
COc1ccc(-c2ccc([C@H]3[C@@H](C#N)N(C(=O)c4cccc(F)c4)[C@@H]3CO)cc2)cc1	-20.0	93.9	8.0	x	x	x	x
CC(C)NC(=O)N(C)C[C@H]1Oc2c(NC(=O)C3CC3)cccc2C(=O)N([C@H](C)CO)C[C@H]1C	-1.0	96.6*	-1.9	59.1	-9.7	-3.4	-20.9
O=S(=O)(c1ccc(F)cc1)N1CC[C@@H]2[C@H](CO)Nc3ccc(Br)cc3[C@@H]21	25.4	60.8	-17.8	x	x	x	x
SMILES	Pf Dd2 inh	T cruzi growth-1	C diff HTS	T cruzi growth-2	T cruzi growth-3	NIH3T3 tox	NIH3T3 tox 2
CC(C)CC#Cc1ccc2c(c1)O[C@H](CN(C)S(=O)(=O)c1ccc(F)cc1)[C@@H](C)CN([C@@H](C)CO)S2(=O)=O	-79.4	x	-1.2	x	x	x	x
COc1ccc(NC(=O)N(C)C[C@@H]2OCCCC[C@@H](C)Oc3ccc(NS(=O)(=O)c4ccc(OC)cc4)cc3C(=O)N([C@H](C)CO)C[C@@H]2C)cc1	57.3	5.1	0.1	x	x	x	x
C[C@H](CO)N1C[C@H](C)[C@H](CN(C)Cc2ccccc2)Oc2cc(C#CCN(C)C)ccc2S1(=O)=O	-49.5	66.7	-1.6	x	x	x	x
C[C@@H]1CN([C@H](C)CO)C(=O)c2c(c3ccccc3n2C)-c2ccccc2CO[C@H]1CN(C)C(=O)Nc1ccc2c(c1)OCO2	-69.1	73.5	-2.8	x	x	x	x
O=C(N[C@@H]1CC[C@H](CCNS(=O)(=O)c2ccc(F)cc2)O[C@H]1CO)C1CCC1	10.5	16.5	-8.5	x	x	x	x
C[C@@H]1CN([C@@H](C)CO)C(=O)c2cc(NS(=O)(=O)c3ccc(Cl)cc3)ccc2O[C@@H](C)CCCCO[C@@H]1CN(C)S(=O)(=O)c1ccccc1	-65.2	82.7	-4.4	x	x	x	x
Cc1ccc(-c2ccc3c(c2)O[C@@H](CN(C)Cc2ccncc2)[C@H](C)CN([C@@H](C)CO)S3(=O)=O)cc1	-88.8*	122.6*	-7.9	98.1*	91.6	64.5*	100.2*
CN(C)C(=O)c1cccc(-c2ccc3c(c2)[C@H]2[C@H](CCN2C(=O)C2CCCC2)[C@H](CO)N3)c1	-75.3	x	-1.6	x	x	x	x
Cn1cnc(CCNC(=O)C[C@H]2CC[C@@H]3[C@H](COC[C@@H](O)CN3C(=O)Nc3ccc(C(F)(F)F)cc3)O2)c1	-44.3	113.6*	16.1	100.5*	33.8	31.4	21.7
CO[C@H](CN(C)C(=O)c1ccccc1F)[C@@H](C)CN([C@H](C)CO)S(=O)(=O)c1ccccc1	22.9	-22.2	x	x	x	x	x
Cc1ccc(S(=O)(=O)N2CC[C@@H]3[C@H](CO)Nc4ccc(Br)cc4[C@@H]32)cc1	29.0	u	-19.3	108.8*	15.5	15.4	33.3*
COc1ccc(S(=O)(=O)Nc2ccc3c(c2)C(=O)N([C@@H](C)CO)C[C@@H](C)[C@@H](CN(C)S(=O)(=O)c2ccccc2)OCCCC[C@@H](C)O3)cc1	-59.5	x	-6.4	x	x	x	x
OC[C@@H]1[C@H](c2ccc(C3=CCCCC3)cc2)[C@@H]2CN(CCC(F)(F)F)CCCCN12	-57.8	u	29.2	95.6*	105.5*	69.9*	105.6*
C[C@H](NC(=O)C[C@H]1CC[C@@H]2[C@H](COC[C@@H](O)CN2C(=O)Nc2cccc(Cl)c2)O1)c1ccccc1	1.3	32.5	57.1	x	x	x	x
